Compound activity (PubChem)
Shown are actives, neighbours in structure and some others; about 3.5% of the full set was active somewhere.
Pf apPOL block = Pf-apPOL DNA polymerase inhibition; Recombinant Pf-apPOL, molecular beacon fluorescence, 1.5 h; inhibition, % at 10 µM; hit rate 0.25% among 210,000; AID 1794808
mHTT CaM bind = mHTT-calmodulin interaction abrogation. AlphaScreen His-mHTT/GST-CaM binding, luminescence. inhibition, % at 15 µM. hit rate 3.6% among 190,000. AID 1671202;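 note: 0% = both proteins with DMSO and 100% = one protein alone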
An asterisk follows results filed as active; . = not tested or not shown; ! = not active in a repeat. Cut-off read from the data, not from the text of the source: active = inhibition above about 50%; inactive = the rest.

SMILES	Pf apPOL block	mHTT CaM bind
COc1ccc(N2C[C@H](C)[C@@H](CC(=O)Nc3ccc(Br)cc3)C2=O)cc1	-0.4	-4.6
Cn1ccc2c(N3CCCCC3)cc3c(c21)C1CCC3C1 (centres undefined)	-5.2	77.6*
Cc1cccc(NC(c2ccc(F)cc2)c2ccc3cccnc3c2O)n1 (centres undefined)	3.7	100.0*
COc1ccc(NC(=O)Cc2cn(C)c3ccccc23)cc1Cl	-1.7	28.0
COc1ccc(C2CC(c3ccccc3Cl)=NN2C(=O)CN(C)C(C)=O)cc1 (centres undefined)	-11.5	95.7*
Cc1ccc(NC(=O)c2c(I)cnn2C)cc1[N+](=O)[O-]	-6.8	8.0
Cn1nc(COc2ccccc2)c2c1CCN(Cc1ccoc1)C2	2.2	67.3*
Cc1ccc(C)c(CSc2nc(C3CCCCC3)c(C#N)c(=O)[nH]2)c1	73.0*	.
COCCCNC(=O)N1CCCC1c1ccc(Cl)cc1 (centres undefined)	-2.3	-5.9
Cc1ccc(Cn2c(=O)c3cnc(-c4ccc(C)cc4)nc3n(C)c2=O)cc1	0.6	-9.2
Cc1ccc(-c2nc3ccc(C)cn3c2NC(=O)CC(C)(C)C)cc1	-1.4	7.7
Brc1ccc(-c2cc3ccccn3c2)cc1	-0.2	38.0
Cc1ccc(N2NC(=O)/C(=C\c3ccc(Cl)cc3)C2=O)cc1Cl	0.5	11.0
O=C(Nc1cccc2cccnc12)C(=O)Nc1cccc2cccnc12	2.0	-2.0
COc1ccc(-n2nc(C(=O)NCC(=O)NCc3ccccc3)c3ccccc3c2=O)cc1Cl	-6.1	98.0*
CC(C)(C)n1nc2c(c1-n1cccc1)CN(C(=O)c1ccc(=O)[nH]c1)C2	4.6	21.0
CCN(C(=O)c1ccc([N+](=O)[O-])cc1)c1ccccc1C	-3.0	2.9
O=C(c1ccco1)N1CCCC(c2ccnc(Nc3ccccc3)n2)C1 (centres undefined)	-3.6	21.9
CCN(CC)c1ccc(NC(=O)c2ncn[nH]2)cc1	-2.3	41.1
COc1ccc(C)cc1NC(=O)C(NS(=O)(=O)c1cccs1)C(C)C (centres undefined)	-0.6	0.0
O=C(Cc1cccc(F)c1)N1CCC(n2nc(-c3ccsc3)ccc2=O)CC1	-3.8	34.8
CC1=NN(C(=O)c2ccc(Cl)cc2)C(O)(c2cccc([N+](=O)[O-])c2)C1 (centres undefined)	-10.6	40.0
COCCN=C1Nc2ccccc2NC12CCCN(C(=O)c1n[nH]c3c1CCCC3)C2 (centres undefined)	-1.8	-1.7
Cc1ccc2nc(-c3ccc(NC(=O)CC4OCCN(C)C4=O)cc3)sc2c1 (centres undefined)	6.3	9.0
COc1cc(OC)cc(C(C)(C)OC(=O)N2CCCC2C(=O)O)c1 (centres undefined)	-3.6	.
SMILES	Pf apPOL block	mHTT CaM bind
Fc1ccc(C2CC(c3ccc(I)cc3)Nc3ncnn32)cc1 (centres undefined)	-4.0	31.0
COc1ccc(NC(=O)CN2CCN(C3c4ccccc4-c4ccccc43)CC2)cc1Cl	1.4	40.0
Oc1ccccc1C1Oc2ccccc2C2CC(c3cccs3)=NN21 (centres undefined)	-0.5	51.0*
Cc1ccc(NC(=O)c2cc3cc(Br)ccc3oc2=O)c(Br)c1	85.0*	-2.0
COc1cc(CCCO)cc(-c2cc(CCCO)cc(OC)c2O)c1O	-1.6	3.0
CC(C)(C)c1ccc(C(=O)N2CCN(c3ccccc3F)CC2)cc1	-0.6	-0.6
N=C1N=NC(c2ccccc2)=CS/C1=C\c1ccc(F)cc1	1.6	59.2*
CC1CCc2c(C(=O)NCc3ccccc3Cl)csc2C1 (centres undefined)	0.4	-8.1
COC(=O)c1ccc(C(=O)Nc2nnc(Cc3ccc4c(c3)OCO4)o2)cc1	-48.9	56.8*
CCCCOc1ccc(CN2CCCC2c2cc(C)on2)cc1 (centres undefined)	-7.9	7.5
O=C1[C@H](Cc2ccccc2)NCCCC[C@H](c2ccc(Cl)cc2)N1Cc1ccccc1	-6.5	36.6
C=C(C)COc1ccc2c(c1)OC(=Cc1ccccc1OCC)C2=O	-3.1	-16.6
CCOc1ccccc1/C=C/c1[nH]c(=O)[nH]c(=O)c1[N+](=O)[O-]	0.3	-1.0
CC1Oc2ccccc2C=C1C=CC(=O)O (centres undefined)	-9.3	-1.8
CCSc1nnc(NC(=O)c2cn(C)nn2)s1	-2.4	-17.2
COc1cc(NC(=O)C2CCCN(c3nnc4ccc(Cl)cn34)C2)cc(OC)c1 (centres undefined)	-5.7	17.8
Cc1ccc(C)n1-c1ccc(Cl)c(O)c1	-1.1	96.4*
OC(COCCC12CC3CC(CC(C3)C1)C2)CN1CCN(c2ccccc2F)CC1 (centres undefined)	5.1	53.3*
O=C(NCc1cccc(C(F)(F)F)c1)C1CCN(c2cncnc2N2CCCC2)CC1	2.6	63.1*
Cc1cc(C)nc(Nc2nc3ccccc3[nH]2)n1	-0.9	0.0
Cc1nnc(NC(=O)CN2C(=O)S/C(=C\c3ccc(Cl)cc3)C2=O)s1	0.0	-1.0
Cc1cccc(NC(=O)COc2ccc(Cl)c(C)c2)n1	-0.3	7.0
CCC1(CC)OC(c2ccc(N(C)C)cc2)Nc2ccccc21 (centres undefined)	0.9	11.0
COc1cccc(N=Cc2c[nH]c3ccccc23)c1	2.4	100.0*
COc1ccc(C(=O)N2CCC(n3nc(-c4ccsc4)ccc3=O)CC2)cc1	-5.9	98.5*
SMILES	Pf apPOL block	mHTT CaM bind
O=C(Cc1ccc(F)cc1)Nc1ncccn1	-2.6	16.8
O=c1c2c3c(sc2nc2c4ccccc4c(NCC4CCCO4)nn12)CCCC3 (centres undefined)	-0.2	65.1*
Cn1nc(-c2ccncc2)nc2c(=O)n(C)c(=O)nc1-2	8.6	2.0
O=C(Cn1nc2c(c1NC(=O)c1cnccn1)CSC2)NCc1ccco1	-20.1	84.8*
CC1CC=C2C(C#N)=C(N)C(C#N)(C#N)C(c3cccc(Cl)c3)C2C1 (centres undefined)	0.5	70.0*
Cc1ccccc1-n1c(=O)n(CC(C)C)c(=O)c2c1ncn2Cc1ccc(F)cc1	-6.7	75.1*
COc1cc(C2NC(C(=O)O)CS2)cc(Br)c1OCc1ccccc1Cl (centres undefined)	-7.4	-7.0
N#C/C(=C\c1cc2c(cc1Br)OCO2)c1nc2ccccc2[nH]1	-1.2	7.5
O=C(c1cnccn1)N1CCCCC1c1nc(-c2cnccn2)no1 (centres undefined)	-5.2	-7.1
O=C(NCC(O)C1CCCCC1)Nc1cccc(C(F)(F)F)c1 (centres undefined)	-8.3	-16.5
COc1ccc(-c2nc3c(c(=O)[nH]2)CCN(C(=O)Cc2c(F)cccc2Cl)C3)cc1	-2.9	0.6
O=S(=O)(Nc1ccc(Nc2ccccc2)cc1)c1ccccc1	-1.6	88.2*
CC(=O)N(C)c1ccc(NC(=O)C23CC4CC(C2)CC(n2cnc(Cl)n2)(C4)C3)cc1	6.2	3.0
O=C(NCc1ccccc1)N1CCC2(CC1)Nc1cc(F)ccc1-n1cccc12	-1.7	50.7*
CN1c2cc(F)ccc2C(=O)NC12CCN(C(=O)c1ccc(C(F)(F)F)cc1)CC2	-4.5	-0.9
O=C(Nc1nnc(C2CC(=O)N(c3ccccc3)C2)o1)c1ccccc1 (centres undefined)	-1.2	2.2
CCC(=O)NC(c1ccccc1OC)c1cc(Cl)c2cccnc2c1O (centres undefined)	2.4	87.0*
Cc1ccc(C)c(N2CCN(C(=O)c3cn4c(n3)CCCC4)CC2)c1	-5.4	51.0*
CCCn1c(C(=O)N2CCOCC2)cc2sc(C)cc21	-3.9	29.2
Cc1cc(I)ccc1N1C(=O)CC(Sc2ncccc2C(=O)O)C1=O (centres undefined)	-12.2	1.1
N#COc1ccc(Nc2ccc(OC#N)cc2)cc1	5.3	95.1*
Cc1ccc(Cl)cc1NC(=O)C1CC(=O)N(c2cccc([N+](=O)[O-])c2)C1 (centres undefined)	-9.9	54.3*
CCc1ccc(CNC(=O)c2cccc(C3CCCN(C(=O)NC)C3)c2)cc1 (centres undefined)	-5.7	10.9
Cc1cc(C)n2nc(SCC(=O)NCc3ccccc3Cl)nc2n1	-8.3	6.0
Cn1nc([N+](=O)[O-])nc1Sc1cccc2cccnc12	-18.1	66.1*
Cn1nc(-c2nc(-c3cccc(F)c3)no2)c2c1CCN(C(=O)c1ccccc1)C2	-4.4	3.7
CC(=O)Nc1ccc(-c2noc(C3CCN(C(=O)c4cc5ccccc5[nH]4)CC3)n2)cc1	3.0	98.2*
